PAX8 reporter: lowers PAX8-driven luciferase in RMG-I cells | RMG-I TPO-luciferase reporter, SteadyGlo, 24 h | inhibition, % at 12.6 µM | 360,000 compounds, 1.2% hits | AID 652154;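 active = mean replicate inhibition at least 60% with every replicate also reaching 60%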;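 note: luciferase light reporting Pax8 driven TPO promoter activity; plate controls were median of neutral control wells for no effect and mitoxantrone controls for full effect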
LGR2 antag: Drosophila LGR2 receptor signaling inhibition. inhibition, % at 9.99 µM. 380,000 compounds, 0.35% hits. HEK293 LGR2, CRE-luciferase, bursicon-stimulated, 4 h;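 active = drop in luminescence signal, shown as inhibition above about 50% in the replicate tests, limit read from the data, passing the limit was not always enough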;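 note: agonist challenge used bursicon conditioned medium at about half maximal strength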
TROY signal inh: blocks TROY-dependent signaling in reporter cells | 360,000 compounds, 0.98% hits | Q293 LMP1-TROYcd NF-kB luciferase reporter, 4 h | AID 1347056 | inhibition, % at 10 µM;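 active = compounds whose plate-normalised and pattern-corrected inhibition of the luciferase reporter signal at the single screening dose is 50% or more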
TWEAK Fn14 block: blocks TWEAK-Fn14 interaction in a reporter cell assay. TWEAK-stimulated Fn14 reporter cells, luciferase luminescence, 8 h. 360,000 compounds, 2% hits. inhibition, % at 10 µM; in the data active = inhibition above about 50%
EWS-Fli block: inhibitors of EWS/Fli oncoprotein transcriptional activity. 350,000 compounds, 0.67% hits. A673 NR0B1-luciferase reporter, viability-normalised. inhibition, % at 12.6 µM;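 active = mean inhibition of at least 50% after viability correction, with every replicate also passing that limit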;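 note: firefly luciferase signal divided by Alamar Blue viability fluorescence both relative to DMSO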
LMP1 NFkB inh: Epstein-Barr LMP1 NF-kappaB reporter inhibition; inhibition, % at 12.5 µM; LMP1-induced NF-kappaB luciferase reporter cells, luminescence; 350,000 compounds, 0.69% hits; in the data active = inhibition above about 41%;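 note: 0% = neutral control wells and 100% = reference inhibitor control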
Starred values were filed as active, the others as inactive; . = no result shown. This is a sample that favours compounds with a hit; in the whole collection about 3.2% have one here.

SMILES	PAX8 reporter	LGR2 antag	TROY signal inh	TWEAK Fn14 block	EWS-Fli block	LMP1 NFkB inh
Cc1ccc(NC(=O)C2CCCC2)cc1Cl	-6	-37	-14	3	-19	8
C=C1C(=O)OC2/C=C(/C)CC/C=C(/C)CCC12 (stereo not drawn)	98*	.	.	.	2	.
CSc1ccc(S(=O)(=O)NC(C)c2ccccc2)cc1 (stereo not drawn)	-5	-2	-11	3	-19	3
Cc1noc(C)c1NC(=O)N(C)C[C@H]1Oc2ccc(NC(=O)Cc3ccccc3)cc2CC(=O)N([C@H](C)CO)C[C@@H]1C	-29	2	.	.	1	.
C[C@H](O)C#Cc1cnc2c(c1)C(=O)N([C@H](C)CO)C[C@H](C)[C@@H](CN(C)Cc1cccc(C(=O)O)c1)O2	.	11	.	.	-22	.
C[C@H](CO)N1C[C@H](C)[C@@H](CN(C)Cc2ccc3c(c2)OCO3)Oc2ccc(NC(=O)Cc3ccccc3)cc2CC1=O	21	5	.	.	2	.
CSc1nc2ccc(NC(=O)c3ccccn3)cc2s1	-40	71*	26	72*	22	4
C[C@@H]1CN([C@@H](C)CO)C(=O)c2cc(C3=CCCC3)cnc2O[C@@H]1CN(C)Cc1ccc(C(=O)O)cc1	11	-25	.	.	0	.
COC(=O)c1ccc(COc2ccccc2/C=C(\C#N)C(=O)Nc2c(C)cccc2C)cc1	6	27	32	61*	4	3
C[C@@H]1CN([C@@H](C)CO)C(=O)Cc2cc(NC(=O)Nc3ccccc3)ccc2O[C@H]1CN(C)Cc1ccc(Oc2ccccc2)cc1	82*	7	.	.	23	.
N#C[C@H]1[C@@H](c2ccc(-c3cccc(F)c3)cc2)[C@@H](CO)N1C(=O)NC1CCCCC1	68*	33	.	.	.	.
CCc1cc2c(Sc3nc4ccccc4s3)ncnc2s1	.	-3	-21	94*	.	43*
Cc1cc(C)c(NS(=O)(=O)c2cccc3cccnc23)c(C)c1	22	-7	-2	-9	-36	10
CO[C@@H]1CN(C)C(=O)c2cc(NC(=O)NC(C)C)ccc2OC[C@H](C)N(C(=O)CC2CC2)C[C@H]1C	.	13	.	.	3	.
COc1ccc(C(=O)C(CN2CCOCC2)c2ccccc2)cc1F (stereo not drawn)	.	.	18	29	.	74*
O=C(Nc1ccc(N2CCOCC2)cc1)c1cnccn1	58	70*	60*	81*	57*	63*
Nc1nc(Sc2c([N+](=O)[O-])cc(C(F)(F)F)cc2[N+](=O)[O-])n[nH]1	21	-8	11	4	55*	-2
COC(=O)c1ccc(COc2ccccc2/C=C(\C#N)C(=O)Nc2ccccc2C)cc1	.	-19	7	-12	.	-12
O=C(NC(=C(Cl)Cl)S(=O)(=O)c1ccc(Cl)cc1)c1ccccc1	31	27	13	96*	20	-146
CC(NC(=O)c1ccc(F)cc1)C(c1cccs1)N1CCN(C)CC1 (stereo not drawn)	.	0	8	-11	.	12
Cn1cnc(S(=O)(=O)N2C[C@H](O)COC[C@@H]3O[C@@H](CC(=O)NC4CCCC4)CC[C@H]32)c1	-16	-6	.	.	-8	.
COc1cccc(S(=O)(=O)Nc2ccc3c(c2)C(=O)N(C)[C@H]2CC[C@H](CC(=O)NCC4CCCCC4)O[C@H]2CO3)c1	-12	-5	.	.	-8	.
CC(C)CN1CCN(C(=O)COC(=O)c2ccc(S(C)(=O)=O)c([N+](=O)[O-])c2)CC1	112*	23	21	80*	34	.
C/C=C/c1ccc([C@H]2[C@@H](CO)N(CC3CC3)[C@@H]2CN(C(C)=O)C(C)C)cc1	.	-20	.	.	-7	.
Cc1nc(C)c(NC(=O)N2CCc3ccccc32)cc1NC(=O)N1CCc2ccccc21	.	.	-51	-16	.	-29
CC=Cc1ccc2n(c1=O)C[C@@H]1[C@@H](CO)[C@H](C(=O)NCc3ccc(F)cc3)[C@H]2N1CC (mixture of isomers)	-22	4	.	.	-8	.

Compound activity from PubChem BioAssay.
